About 83,000 compounds went through this panel and 20% of them were active in at least one assay; those are over-represented in the sample as a whole.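 Assay: single dose, 48 h. Readout: percent growth (0 = no net growth; negative = cell death). Active: <10.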 A number with no mark means an inactive call. Active and inactive are the calls of the source.
What follows are compounds tested on HL-60(TB) leukemia (assay: NCI-60 one-dose screen, 48 h (100 = growth as untreated, 0 = no growth, -100 = all killed)). Settings: 10 µM unless noted.
`COc1ccc(C2=NN(C(=O)c3ccc(S(C)(=O)=O)cc3)C(c3ccc(OC)c(OC)c3)C2)c(OC)c1` (stereo not given) gave a growth of 69%. For `COc1ccc(-c2cc(=O)oc3ccc(Cl)cc23)cc1F`, the growth was -21.9% (active). In the case of `O=C(Nc1ccc(-n2cc(-c3ccncc3)c(-c3ccc(O)c(Cl)c3)n2)cc1)Nc1cc(C(F)(F)F)cc(C(F)(F)F)c1`, the growth is reported as 43.6%. With `COc1ccccc1-c1nc2ccc3[nH]ncc3c2c2c1CCCC2` the growth was 89.6%. For `O=C(CN1CCN(c2cc3c(cc2F)c(=O)c(C(=O)O)cn3C2CC2)CC1)Nc1nc(-c2ccc(Cl)cc2)cs1`, the growth was 19.6%. `CC(=O)Nc1ccc2oc(=O)ccc2c1` gave a growth of 67.8%. In the case of `O=c1oc2ccc(I)cc2c(=O)n1-c1ccc(I)cc1F`, the growth is reported as -49.1% (active). In the case of `CC[C@]1(O)C[C@@H]2CN(CCc3c([nH]c4ccccc34)[C@@](C(=O)OC)(c3cc4c(cc3OC)N(C)[C@H]3[C@@](O)(C(N)=O)[C@H](O)[C@]5(CC)[C@@H]6C[C@@H]6CN6CC[C@]43[C@@H]65)C2)C1`, the growth is reported as -3.28% (active). With `CN1C(=O)/C(=C\c2c(Cl)cccc2Cl)c2ccccc21` the growth was 80.9%. With `NC(=O)NC1(C(=O)O)CCCC1` the growth was 97.1%. In the case of `Cc1ccc(-n2nc(C(C)(C)C)cc2NC(=O)NCc2cc(F)ccc2Oc2ccc3c(cnn3CCO)c2)cc1`, the growth is reported as -1.84% (active). Work on `Cc1ccc(CC#N)cc1C` yielded a growth of 116%. Work on `COc1ccc(CNC(=O)c2c(C)n([O-])c3cc(F)c(F)cc3[n+]2=O)cc1` yielded a growth of 101%. With `COc1ccc(-n2c(C(O)c3ccccc3)n[nH]c2=S)cc1` (stereo not given) the growth was 119%. For `CC(C)C[C@H](NC(=O)Cn1ccc(Nc2ccccc2)cc1=O)B(O)O`, the growth was 2.13% (active). With `CC(=O)N1N=C(c2ccc(Nc3nc(NCCO)nc(NCCO)n3)cc2)CC1c1ccc(Cl)cc1` (stereo not given) the growth was 117%. In the case of `C/C=C1/CN(CCCCC)CC[C@H]1C(=O)c1cc2ccccc2[nH]1`, the growth is reported as 90.6%. For `CCCCOc1cc(C(=O)NCCN(CC)CC)c2ccccc2n1`, the growth was 96.7%. For `COC(=O)C(C)Oc1ccc(OC#N)cc1` (stereo not given), the growth was 46.1%. For `COc1cc(/C=C/C(=O)c2c(C)nc3ccccc3c2C)ccc1OCCCCOc1cc2c(cc1OC)C(=O)N1CCC[C@H]1C=N2`, the growth was -34.1% (active). For `O=C(COCc1c(-c2ccccc2)no[n+]1[O-])Nc1nc(-c2ccc(Cl)cc2)cs1`, the growth was 119%. `O=C(N/N=C/c1ccc(Cl)cc1)c1cc(-c2cc3ccccc3o2)nn1-c1ccccc1` gave a growth of 117%. Compound `Cc1ccc(NC(=S)N/C=C(\c2ccccc2)S(=O)Cc2ccccc2)c(C)c1` (stereo not given) has a growth of 96.8%. With `CCc1c(C)c2cc3c(c(C)c2oc1=O)OCC(=O)N3` the growth was 75.9%. `O=C(Nc1cccc(Cl)c1)Nc1ncc(CCNc2ncnc3ccsc23)s1` was tested, and the growth was 8.72% (active). Work on `O=C(Cn1nc(-c2cccc3ccccc23)ccc1=O)NCc1cccc(Cl)c1` yielded a growth of 22.3% [50 µM]. `C[C@]12C[C@H](O)[C@H]3[C@@H](CCC4=CC(=O)CC[C@@]43C)[C@@H]1CC[C@@H]2C(=O)CO` showed a growth of 81.8%. `Nc1ncn([C@@H]2O[C@H](CO)[C@@H](O)[C@H]2O)c(=O)n1` was tested, and the growth was -2.84% (active). `COc1ccc(-c2ccc(-c3ccc(C(=N)N)cn3)s2)cc1OC` showed a growth of 94.9%. For `C=C1c2c(C)nn(-c3ccc(S(N)(=O)=O)cc3)c2N(C)C23CC1C1(C)c4c(C)nn(-c5ccc(S(N)(=O)=O)cc5)c4N(C)C(C)(CC12)C3` (stereo not given), the growth was 8.58% (active). `O=C(Nc1c(Cl)cccc1Cl)Oc1cccc2cccnc12` was tested, and the growth was -5.41% [100 µM] (active). Compound `Clc1ccc2c(c1)N(C1CCCN(Cc3ccccc3)C1)c1ccccc1S2` (stereo not given) has a growth of 28.5%. Work on `Cc1cc(=O)oc2cc(OCc3cn(CC(O)CO)nn3)ccc12` (stereo not given) yielded a growth of 110%. With `C(#Cc1ccccc1C#Cc1ccccn1)c1ccc(OCCCCCCOc2ccc(C#Cc3ccccc3C#Cc3ccccn3)cc2)cc1` the growth was 14.3%. In the case of `O=NN(C(=O)NC1CCC(C(=O)O)CC1)C1CCC(C(=O)O)CC1` (stereo not given), the growth is reported as 112%. With `CCN(C(=O)Nc1cccc2ccccc12)c1ccccc1` the growth was 102%. In the case of `COc1ccc(/C=C/c2nc(Nc3ccc(S(=O)(=O)Nc4cc(C)on4)cc3)c3ccccc3n2)cc1`, the growth is reported as 80.9%. For `CCOC(=O)C1=C(C)N=C2SC=C(c3ccccc3)N2[C@H]1c1cn[nH]c1-c1ccc(Cl)cc1`, the growth was 1.71% (active). `Clc1nc(Nc2ccccc2)nc(Nc2ccccc2)n1` was tested, and the growth was 65.6%. `O=C(O)c1cccc2cccc(-c3c4ccc(=O)c(O)c-4oc4c(O)c(O)ccc34)c12` showed a growth of 67.6%.
